Screening results deposited in PubChem BioAssay by University of Kansas High Throughput Screening Laboratory.
Only a selection was taken, and hits are over-represented in it overall.
Pf apPOL inh = Pf-apPOL inhibitors, biochemical, fluorescence; actives 0.25% (n = 210,000); Plasmodium falciparum apicoplast DNA polymerase (apPOL); inhibition, % at 10 µM; Recombinant Pf-apPOL, molecular beacon fluorescence, 1.5 h
mHTT CaM bind = mutant huntingtin-calmodulin interaction inhibitors – biochemical, AlphaScreen, primary screen; P42858; AlphaScreen His-mHTT/GST-CaM binding, luminescence; inhibition, % at 15 µM; actives 3.6% (n = 190,000);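 further: 0% = both proteins with DMSO and 100% = one protein alone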
* marks the source's active call; other numbers are inactive results; · = not tested or not shown. No stated cut-off is given here; in the data, active means inhibition above about 50%; inactive means the rest.

SMILES	Pf apPOL inh	mHTT CaM bind
COc1ccc(CNc2cccc(F)c2)cc1Br	-9	-65
Cc1ccc(F)cc1S(=O)(=O)N1CCC2(C1)NCc1ccccc1NC2=NC(C)(C)C (configuration not stated)	-2	70*
COc1ccc2c(c1)CN(c1ccc(Br)cc1)CO2	-4	46
Cc1cc(=O)[nH]c(N=C(N)Nc2cccc(Cl)c2)n1	2	-5
COc1ccc(CN2CCCC2c2cc(C)no2)c(OC)c1 (configuration not stated)	3	32
Cc1ccc(N2CCN(C(=O)c3ccccc3F)C(C)C2=O)c(C)c1 (configuration not stated)	-2	-3
CC(=O)N1CCc2cc(N3CC(C(=O)NCc4cc(C)ccc4C)CC3=O)ccc21 (configuration not stated)	-4	5
COCCC(=O)N1CCCC2(C1)Nc1ccccc1NC2=NC1CCCC1 (configuration not stated)	-4	7
O=C(Nc1ccc2oc(-c3ccccc3Cl)nc2c1)c1ncn[nH]1	58*	77*
Brc1cccc(-c2noc(CSc3nccn3-c3ccccc3)n2)c1	0	63*
CN(CCO)CC(=O)NC1C2CC3CC(C2)CC1C3 (configuration not stated)	-11	-1
CC(C)CC(C(=O)Nc1cccc(O)c1)N1C(=O)c2ccccc2C1=O (configuration not stated)	-8	10
COCc1cc(C)nc(SCC(=O)c2ccc(F)cc2F)c1C#N	-4	-47
O=[N+]([O-])c1cc2c(cc1CNc1ccc3cn[nH]c3c1)OCO2	-1	45
COC(=O)Oc1cc2oc(=O)sc2cc1Cl	0	22
Cc1cc(C2(c3ccc(O)c(C)c3)C(=O)N(C)c3ccc(Br)cc32)ccc1O	-6	87*
O=C1CC2C=CCc3cccc(c32)CN1Cc1cccc(F)c1 (configuration not stated)	-4	100*
CC1CCCC(NC(=O)C2Cc3ccccc3CN2S(C)(=O)=O)C1C (configuration not stated)	1	5
COc1ccc([N+](=O)[O-])cc1C1=N/C(=C/c2sccc2C)C(=O)O1	-6	9
O=C(Cc1nc(-c2ccccn2)n[nH]1)NC1CCCC1	-10	98*
CC(=O)N1CCN(C(=O)c2c(C(C)C)nn(-c3ccc(C)cc3)c2C(C)C)CC1	-1	11
O=C(c1ccc2c(c1)nc1n2CCCCC1)N1CCN(c2ccccc2)CC1	-5	11
CCCN(C(=O)c1coc(=O)c2ccccc12)c1cccc(Cl)c1	-3	1
COc1cc(/C=C2/C(=O)ON=C2C)ccc1OCC(C)C	-7	16
S=c1[nH]c2ccccc2c2c1CCC2	·	-1
SMILES	Pf apPOL inh	mHTT CaM bind
CC1CCN(c2ncc3c(n2)CCN(Cc2cccc(F)c2F)C3)CC1	-3	74*
c1ccc2c(Cc3c[nH]c4ccc(-c5ccncc5)cc34)c[nH]c2c1	3	100*
Cc1cccc(NS(=O)(=O)c2cn(C)c3ncccc23)c1	88*	59*
COc1ccc(Cl)cc1CN1CCN(c2ccc(N3C(=O)CC(C)C3=O)cc2[N+](=O)[O-])CC1 (configuration not stated)	-17	73*
C=CC(=O)N1c2ccccc2C(C)(c2ccc(C)cc2)CC1(C)C (configuration not stated)	-1	-13
COc1ccc([C@H]2C=C3CNS(=O)(=O)[C@H]3C[C@H]2OC(=O)c2cccc(C)c2)cc1	-4	82*
O=C(c1cc2ccccc2o1)N1CCN(c2ccc(Cl)cc2[N+](=O)[O-])CC1	4	57*
COc1cc(C2C(C#N)=C(N)Oc3n[nH]c(-c4cc(OC)c(OC)c(OC)c4)c32)ccc1O (configuration not stated)	-3	10
Cc1sc(-c2ccn[nH]2)cc1NC(=O)C1CCCCC1	-3	-4
CCOc1cccc2c1OC1(CCCCC1)N1N=C(c3cccs3)CC21 (configuration not stated)	-21	22
O=C(c1ccc(-c2ccsc2)nc1)N1CCCC1	-6	-1
O=C(CC1CCCCN1S(=O)(=O)c1cccs1)Nc1ccc(F)c(F)c1 (configuration not stated)	-2	-24
Cc1cccc(Nc2nc(C)c(C(=O)N3CCN(c4ccccc4)CC3)s2)n1	-4	48
COc1ccc(/C=C2/SC(N3CCCCC3)=NC2=O)c(OC)c1	0	16
O=[N+]([O-])C(/C=C(\Cl)[N+](=O)[O-])=C(Nc1ccccc1)Nc1ccccc1	-2	63*
Cc1ccc(C(=O)Nc2c3c(nn2C(C)(C)C)CSC3)cc1	-2	-10
Cc1ccc(CNC(=O)N2CCC(n3c(-c4ccoc4)nc4cccnc43)C2)cc1 (configuration not stated)	0	64*
c1ccc(C2Nc3ccccc3C3OCCC23)cc1 (configuration not stated)	0	-1
COc1ccc(NC(=O)N2CCc3c(nc[nH]c3=O)C2)cc1Cl	-9	2
Cn1c(=O)c2[nH]c(-c3ccc(F)c(F)c3)nc2n(C)c1=O	0	-3
CN(CC(=O)NCc1ccc(F)cc1)S(=O)(=O)c1ccc2[nH]c3c(c2c1)CCCC3	-4	41
N#C/C(=C\c1ccc([N+](=O)[O-])cc1)c1nc(C2CC2)cs1	55*	4
CC1=NN(C(=O)C(C)C)C(O)(c2ccc(Br)cc2)C1 (configuration not stated)	-1	21
Nc1ccc([N+](=O)[O-])cc1C(=O)NNC(=O)c1ccco1	68*	·
Cn1nc(-c2nc(-c3ccccc3)no2)c2c1CCN(C(=O)c1cccs1)C2	0	21
SMILES	Pf apPOL inh	mHTT CaM bind
O=C(NCc1cccnc1)C(=O)NCc1cccnc1	1	-5
O=C1N=C(N2CCOCC2)S/C1=C\c1ccc(-c2ccccc2)o1	-2	80*
Cc1ccccc1CC(=O)NC1CCN(c2ccccc2)C1=O (configuration not stated)	0	-9
CCOc1ccc(C(=O)N2CCC(n3cnc4ccc(C)cc43)CC2)cc1	-3	77*
Cc1ccc(-n2c(C)ccc2C)c([N+](=O)[O-])c1	-2	67*
CN1CCC(N(CC2CCOC2)C(=O)c2cc(F)ccc2Cl)CC1 (configuration not stated)	-1	-5
COc1ccccc1CN1CCc2nc(N3CCN(c4ccccc4F)CC3)ncc2C1	1	10
CC(=O)Nc1ccc(NC2=CC(=NS(=O)(=O)c3ccccc3)c3ccccc3C2=O)cc1	-2	71*
NS(=O)(=O)c1ccc(Nc2nc(-c3ccc(Cl)c(Cl)c3)cs2)cc1	1	100*
CC1(CC2C=C(CO)C(=O)O2)OC1COc1ccc2ccc(=O)oc2c1 (configuration not stated)	-17	·
